Data published in PubChem BioAssay (Tox21).
Results filed as inconclusive are left out. Active and inactive are the calls of the source. Calls come from the whole dose curve; as a rule, active = well fitted curve in the direction sought with a large enough effect in the repeat runs; inconclusive = weak or mixed curves; inactive = no such curve, though single readings can be large; an effect the other way counts as inactive or inconclusive.

How the values were obtained:
[1] = Human pregnane X receptor (PXR) small molecule agonists, qHTS cell viability counter screen (AID 1346977); note: nearly all actives have a fitted effect of over 50% in size
Outline: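 Fluorescence read-out (CellTiter-Fluor) of viability in PXR-Luc HepG2 cells, multiplexed with the luciferase agonist read. Compounds in DMSO added after 5hr plating; 24hr total exposure at 37C, 5% CO2.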

[2] = Caspase-3/7 induction in HepG2 cells by small molecules, qHTS assay (AID 1346978); note: nearly all actives have a fitted effect of over 15% in size
Outline: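 Wild-type HepG2 cells, 2,000/well, settled 5 hr at 37 C and 5% CO2, then compound-treated for 17 hr; caspase-3/7 activity read by luminescent Caspase-Glo 3/7 after 30 min at room temperature.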

[3] = Caspase-3/7 induction in CHO-K1 cells by small molecules, qHTS cell viability counter screen (AID 1346979); note: nearly all actives have a fitted effect of over 35% in size
Outline: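 CHO-K1 wt, 1,500 cells/well; 5hr pre-incubation 37C/5% CO2; compound pin transfer (DMSO); 16hr exposure; CellTiter-Fluor added, 1hr, fluorescence read.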

[4] = Caspase-3/7 induction in CHO-K1 cells by small molecules, qHTS assay (AID 1346980); note: nearly all actives have a fitted effect of over 15% in size
Outline: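 Wild-type CHO-K1 cells exposed to compounds for 17hr at 37 C, 5% CO2. Caspase-3/7 activity then measured by Caspase-Glo 3/7 luminescence after 30min at room temperature.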

[5] = Caspase-3/7 induction in HepG2 cells by small molecules, qHTS cell viability counter screen (AID 1346981); note: series mostly up to about 92 µM; nearly all actives have a fitted effect of over 30% in size
Outline: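 In this quantitative HTS counter screen, compounds delivered in DMSO were left on unmodified HepG2 cells for 16 hr at 37 C. Viability was then determined fluorometrically with CellTiter-Fluor, in parallel with caspase-3/7 induction in the same wells.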

[6] = target: Cytochrome P450 2D6 (Homo sapiens) (UniProt P10635); experiment: Cytochrome P450 Family 2 Subfamily D Member 6 (CYP2D6) small molecule antagonists: luciferase reporter qHTS assay (AID 1671196); note: series mostly up to about 120 µM; nearly all actives have a fitted effect of over 50% in size
Outline: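 Test chemicals meet CYP2D6 plus proluciferin substrate (10 min, RT); NADPH regenerating solution then drives turnover for 1 h. Detection reagent halts the reaction; luminescence measured after 20 min.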

[7] = target: Nuclear receptor subfamily 1 group I member 2 (Rattus norvegicus) (UniProt Q9R1A7); experiment: Rat pregnane X receptor (rPXR) activation by small molecules, qHTS assay (AID 1346983); conditions: rPXR luciferase reporter cells, One-Glo luminescence, 24 h; max activation: hits give high values; note: nearly all actives have a fitted effect of over 20% in size
Outline: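 Cell-based rPXR activation assay: rPXR cells, 2,000 per well, rested 5hr at 37 C, then exposed to compounds in DMSO for 24 hr at 37 C. Luciferase activity read by One-Glo luminescence after 30 min at room temperature.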

[8] = target: Nuclear receptor subfamily 1 group I member 2 (Homo sapiens) (UniProt O75469); experiment: Human pregnane X receptor (PXR) activation by small molecules, qHTS assay (AID 1346985); note: nearly all actives have a fitted effect of over 40% in size
Outline: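 DPX-2 cells (HepG2 co-transfected with a PXR response element and a CYP3A4-promoter luciferase construct) were seeded at 2,000 per well, rested 5 hr at 37C, then exposed to DMSO-dissolved compounds for 24 hr. Activation was read as luciferase luminescence.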

[9] = target: Nuclear receptor subfamily 1 group I member 2 (Homo sapiens) (UniProt O75469); experiment: Human pregnane X receptor (PXR) small molecule agonists, qHTS assay (AID 1346982); note: nearly all actives have a fitted effect of over 35% in size
Outline: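 Reporter HepG2 cells expressing PXR-Luc are cultured in charcoal-stripped FBS (5%), treated with compounds for 24 hr at 37 C, and assayed by ONE-Glo luminescence after 30 min at room temperature.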
% is set by controls: 0 for no effect and ±100 for the full control effect.

Sequence of Nuclear receptor subfamily 1 group I member 2 (Rattus norvegicus) (Q9R1A7 whole entry, looked up): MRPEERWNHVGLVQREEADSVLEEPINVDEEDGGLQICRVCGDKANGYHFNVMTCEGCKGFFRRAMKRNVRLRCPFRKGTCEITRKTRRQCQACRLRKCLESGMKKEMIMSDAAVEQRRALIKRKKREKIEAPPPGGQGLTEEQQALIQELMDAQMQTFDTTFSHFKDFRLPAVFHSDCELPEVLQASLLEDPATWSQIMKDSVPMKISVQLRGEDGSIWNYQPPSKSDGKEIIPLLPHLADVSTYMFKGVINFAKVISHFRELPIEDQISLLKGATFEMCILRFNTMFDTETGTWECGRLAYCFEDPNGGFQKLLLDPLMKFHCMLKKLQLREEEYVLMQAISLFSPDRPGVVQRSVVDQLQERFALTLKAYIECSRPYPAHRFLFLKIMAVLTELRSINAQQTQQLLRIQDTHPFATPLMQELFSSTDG
Sequence of Cytochrome P450 2D6 (Homo sapiens) (P10635 whole entry, looked up): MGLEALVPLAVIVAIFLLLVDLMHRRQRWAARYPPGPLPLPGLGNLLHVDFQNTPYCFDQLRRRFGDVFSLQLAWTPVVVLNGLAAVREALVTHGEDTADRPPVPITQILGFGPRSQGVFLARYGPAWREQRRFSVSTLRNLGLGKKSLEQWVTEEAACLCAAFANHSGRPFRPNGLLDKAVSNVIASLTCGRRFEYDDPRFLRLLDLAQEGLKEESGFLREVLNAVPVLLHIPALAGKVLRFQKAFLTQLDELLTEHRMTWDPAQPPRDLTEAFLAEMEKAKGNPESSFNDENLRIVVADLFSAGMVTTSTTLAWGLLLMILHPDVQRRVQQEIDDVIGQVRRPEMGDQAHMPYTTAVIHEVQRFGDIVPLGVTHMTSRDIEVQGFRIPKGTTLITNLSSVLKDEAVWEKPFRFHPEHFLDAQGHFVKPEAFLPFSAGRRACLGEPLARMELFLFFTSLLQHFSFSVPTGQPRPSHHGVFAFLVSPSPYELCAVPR
Sequence of Nuclear receptor subfamily 1 group I member 2 (Homo sapiens) (O75469 whole entry, looked up): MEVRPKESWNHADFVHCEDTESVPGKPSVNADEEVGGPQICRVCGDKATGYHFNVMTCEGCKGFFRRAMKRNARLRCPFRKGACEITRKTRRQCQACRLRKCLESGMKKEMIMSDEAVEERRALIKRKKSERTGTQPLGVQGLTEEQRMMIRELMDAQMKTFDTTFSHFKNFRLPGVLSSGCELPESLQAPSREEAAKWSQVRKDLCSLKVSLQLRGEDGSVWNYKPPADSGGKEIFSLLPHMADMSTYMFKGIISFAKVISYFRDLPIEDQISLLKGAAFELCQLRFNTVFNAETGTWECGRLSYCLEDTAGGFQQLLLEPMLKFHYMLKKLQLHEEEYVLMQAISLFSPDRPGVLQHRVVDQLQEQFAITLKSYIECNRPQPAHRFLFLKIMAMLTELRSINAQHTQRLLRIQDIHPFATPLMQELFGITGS

CCCCCCC1CCC(=O)O1 (stereo unspecified)
inactive: Potency [1] | outcome [2] | Potency [3] | outcome [4] | Potency [5] | Potency [6]

COc1cc(C(=O)NCc2ccc(OCCN(C)C)cc2)cc(OC)c1OC
inactive: Potency [1] | outcome [2] | Potency [3] | outcome [4] | Potency [5] | max activation [7] 4.67% | Potency [8]

NS(=O)(=O)Cc1noc2ccccc12
inactive: Potency [1] | outcome [2] | Potency [3] | outcome [4] | Potency [5] | max activation [7] -2.52%

CC(CO)(CO)[N+](=O)[O-]
inactive: Potency [1] | outcome [2] | Potency [3] | outcome [4] | Potency [5] | Potency [9] | Potency [6]
